Shown is part of a subset that was picked to be rich in the strongest signals.

Holding throughout (assay): glycan array binding signal (z-score within array); higher = stronger binding
Conditions in all cases: glycan notation: IUPAC condensed, linker removed

For test [1], the target named is Fuc(a1-2)Gal(b1-3)GlcNAc(b1-3)Gal(b1-4)Glc. Summed up: (§1)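 The Consortium for Functional Glycomics database supplied 3228 glycan arrays, of which those lacking an available protein sequence were dropped. The binding signal, a within-array Z-score, was averaged across arrays of the same protein sequence and across linkers. Negative scores can be read as non-binding.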

For a further test, the target named is Fuc(a1-4)GlcNAc. A digest of the protocol: as §1
For test [2], the target named is Gal(b1-4)GalNAc(b1-3)[Fuc(a1-2)]Gal(b1-4)GlcNAc. Summed up:
as §1

For another test, the target named is Gal(b1-4)Glc. A digest of the protocol: as §1
In the next test the target is Gal(b1-4)Glc6S. Summed up: as §1
For test [3], the target named is Gal(b1-4)GlcNAc(b1-3)Gal(b1-4)[Fuc(a1-3)]GlcNAc(b1-3)Gal(b1-4)[Fuc(a1-3)]GlcNAc. Summed up: as §1
The target in test [4] is Gal(b1-4)GlcNAc(b1-6)GalNAc. Summed up:
as §1

In the next test the target is Gal4S(b1-4)GlcNAc. Summed up:
as §1

Test [5] has as its target GalNAc(b1-3)Gal(a1-4)Gal(b1-4)GlcNAc. Summed up:
as §1

The target of the next test is GlcNAc(b1-3)Gal. Summed up:
as §1

A further test concerns the target Kdn(a2-3)Gal(b1-4)GlcNAc. A digest of the protocol:
as §1

The target in test [6] is Man(a1-2)Man(a1-2)Man(a1-3)Man. A digest of the protocol: as §1
For test [7], the target named is Man(a1-2)Man(a1-3)[Man(a1-2)Man(a1-6)]Man(a1-6)[Man(a1-2)Man(a1-2)Man(a1-3)]Man(b1-4)GlcNAc(b1-4)GlcNAc. A digest of the protocol:
as §1

Another test concerns the target Man(a1-6)Man. Summed up:
as §1

The next test deals with Neu5Ac(a2-3)Gal. Summed up: as §1
Test [8] deals with Neu5Ac(a2-3)Gal(b1-3)GalNAc(b1-4)[Neu5Ac(a2-3)]Gal(b1-4)Glc. A digest of the protocol: as §1
Test [9] addresses Neu5Ac(a2-3)Gal(b1-4)[Fuc(a1-3)]GlcNAc(b1-3)Gal(b1-4)[Fuc(a1-3)]GlcNAc(b1-3)Gal(b1-4)[Fuc(a1-3)]GlcNAc. Summed up:
as §1

Test [10] has as its target Neu5Ac(a2-3)[Neu5Ac(a2-6)]GalNAc. A digest of the protocol:
as §1

The target of a further test is Neu5Ac(a2-6)Gal(b1-4)Glc. A digest of the protocol:
as §1

Test [11] concerns the target Neu5Ac(a2-6)Gal(b1-4)GlcNAc(b1-2)Man(a1-3)[Gal(b1-4)GlcNAc(b1-2)Man(a1-6)]Man(b1-4)GlcNAc(b1-4)GlcNAc. Summed up: as §1
The target in another test is Neu5Gc(a2-6)GalNAc. Summed up:
as §1

Test [12] addresses Neu5Gc(b2-6)Gal(b1-4)GlcNAc. Summed up: as §1

B1: RfpC (Mycobacterium tuberculosum), O07747 (protein)
chain: MHHHHHHSSGRENLYFQGHMASKSAMAAGLVTASMSLSTAVAHAGPSPNWDAVAQCESGGNWAANTGNGKYGGLQFKPATWAAFGGVGNPAAASREQQIAVANRVLAEQGLDAWPTCGAASGLPIALWSKPAQGIKGS
Regarding B1, the “glycan array binding signal (z-score)” value in test [1] is 0.546; with Fuc(a1-4)GlcNAc it was -1.09; in test [2], 3.48; in the test with Gal(b1-4)Glc, -0.11; with Gal(b1-4)Glc6S, 4.01; in test [3], -0.25. In addition, the “glycan array binding signal (z-score)” value in test [4] was -0.822; with Gal4S(b1-4)GlcNAc, 0.815; in test [5], 3.74; with GlcNAc(b1-3)Gal it was -0.187; in the test with Kdn(a2-3)Gal(b1-4)GlcNAc it was -0.421; in test [6], 2.92. Also, the “glycan array binding signal (z-score)” value in test [7] is -0.745; with Man(a1-6)Man, -0.622; with Neu5Ac(a2-3)Gal it was 0.641; in [8], -0.923; in test [9] it was -0.798; in [10], 0.475. Further, the “glycan array binding signal (z-score)” value with Neu5Ac(a2-6)Gal(b1-4)Glc was 0.057; in test [11] it was -0.731; with Neu5Gc(a2-6)GalNAc, 1.8; in [12], 3.14.

Values taken from the supplement of paper PMC8728848.
